The list is not random: actives were taken first. Their share in the collection is about 2.9%.
ADAM10 inh: inhibits human ADAM10 | O14672 | recombinant ADAM10, EDANS/DABCYL FRET peptide cleavage, 3 h | inhibition, % at 7 µM | hit rate 0.62% among 370,000;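 active = inhibition above a per-campaign cutoff equal to the mean of compounds falling between control-based bounds plus 3 SD, cut at about 20% in these data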
PLC-gamma1 inh: blocks human PLC-gamma1 enzyme activity | inhibition, % at 12.2 µM | purified PLC-gamma1, fluorogenic substrate, fluorescence | hit rate 0.84% among 370,000 | AID 720700 | P19174; in the data active = inhibition above about 9.5%
proKLK7 act: activators of human kallikrein-7 zymogen. P49862. purified proKLK7, EDANS-DABCYL substrate fluorescence; 100% is mature enzyme control, 0% vehicle. activation, % at 7 µM. hit rate 0.9% among 370,000;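 active = activation above the mean of all tested compounds plus 3 SD, computed per campaign excluding outliers beyond control limits, cut at about 13% in these data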
PLCb3 inh: PLC-beta3 (human) inhibition, primary screen; Q01970; Purified PLC-beta3, fluorogenic substrate, fluorescence; inhibition, % at 12.2 µM; hit rate 0.18% among 370,000; in the data active = inhibition above about 11%
ADAM17 inh: ADAM17 inhibition, QFRET primary screen. inhibition, % at 6.95 µM. P78536. AID 720648. hit rate 0.83% among 370,000. recombinant ADAM17, EDANS/DABCYL FRET peptide cleavage;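 active = inhibition above the mean of compounds lying between control limits plus 3 SD, set per campaign, cut at about 8.5% in these data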
ADAM10 ctr: inhibits human ADAM10 in ADAM17 exosite counter-screen; shares compounds with ADAM17 inh; recombinant ADAM10, EDANS/DABCYL FRET peptide cleavage, 3 h; inhibition, % at 6.95 µM; hit rate 47% among 2,900;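 active = mean inhibition over the triplicate runs exceeds the activity threshold set in the earlier primary screen, cut at about 20% in these data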
ADAM17 confirm: confirmation of inhibitors of human ADAM17. shares compounds with ADAM17 inh. recombinant ADAM17, EDANS/DABCYL QFRET peptide cleavage. inhibition, % at 6.95 µM. hit rate 65% among 2,900;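 active = mean inhibition across replicates above the hit cutoff set in the primary screen, cut at about 8.5% in these data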
Large screens that a line does not name were inactive (follow-up assays come after a bar, where shown).

CCN(CC(O)CON=C1c2ccccc2-c2ccccc21)S(=O)(=O)c1ccc(C)cc1 (stereo not drawn)	ADAM17 inh 9.4 | ADAM10 ctr 22 | ADAM17 confirm 17
CS(=O)(=O)c1ccc(Cl)c(NC(=O)Cc2ccsc2)c1	none
Cc1ccc(Cn2ccc(=O)c(OCc3c(Cl)cccc3Cl)c2C)cc1	ADAM17 inh 10.5 | ADAM10 ctr inactive | ADAM17 confirm 10.2
Cc1ccc(S(=O)(=O)N2CCCCC2)cc1NC(=O)Cc1c[nH]c2ccccc12	ADAM17 inh 8.8 | ADAM10 ctr inactive | ADAM17 confirm inactive
CN(C(=O)COC(=O)CCc1c[nH]c2ccccc12)C(c1ccccc1)c1ccccc1	ADAM17 inh 10.8 | ADAM10 ctr 27.9 | ADAM17 confirm 15.1
COc1ccc(C2CC(=O)C(c3cccc(Cl)c3)=CN2Cc2ccccc2)cc1 (stereo not drawn)	none
CN(C)S(=O)(=O)c1cccc(NC(=O)c2ccc(COc3ccccc3)cc2)c1	ADAM17 inh 9.6 | ADAM10 ctr 24 | ADAM17 confirm 14
Cc1cccc(-n2ccnc2SCC(=O)O)c1C	none
Cc1ccc2nc3[nH]c(=O)[nH]c(=O)c3c(N)c2c1	none
CN(C)S(=O)(=O)c1ccc(S(=O)(=O)Nc2ccc3c(c2)oc2ccccc23)cc1	ADAM17 inh 9.2 | ADAM10 ctr 34 | ADAM17 confirm 17
CC(C)CNS(=O)(=O)c1ccc(CCC(=O)Nc2cc(Cl)ccc2Oc2ccccc2)cc1	ADAM17 inh 9.7 | ADAM10 ctr 39 | ADAM17 confirm 21
O=C1C[C@@H](O)[C@H](O)c2cccc(O)c21	none
CCc1ccc(S(=O)(=O)Nc2ccc(-c3nc4cccnc4s3)cc2)s1	none
CCOC(=O)C1=CCN(S(=O)(=O)c2ccccc2C)C1c1ccc(Cl)c(Cl)c1 (stereo not drawn)	ADAM17 inh 13 | ADAM10 ctr inactive | ADAM17 confirm inactive
C=CCn1c(N(C)C)nc2c1c(=O)[nH]c(=O)n2C	ADAM17 inh 9.8 | ADAM10 ctr inactive | ADAM17 confirm inactive
COc1ccccc1N1CCN(c2nc(N)c(C#N)c(CC#N)c2C#N)CC1	ADAM17 inh 20 | ADAM10 ctr inactive | ADAM17 confirm 11
OC(CSc1nnnn1-c1ccccc1)Cn1c2ccccc2c2ccccc21 (stereo not drawn)	ADAM17 inh 11 | ADAM10 ctr inactive | ADAM17 confirm 10
Cc1ccc(-c2nnn(CCC(=O)N3CCCCC3C)n2)cc1 (stereo not drawn)	PLC-gamma1 inh 12.5, ADAM17 inh 9.5 | ADAM10 ctr inactive | ADAM17 confirm inactive
CCN1c2ccccc2-c2nc3ccccc3n2C1c1cccnc1 (stereo not drawn)	none
COC(=O)[C@]12C[C@H](CC(=O)NCc3cccc4ccccc34)C(=O)N(CCc3ccc(OC)c(OC)c3)C1=C[C@H](C(C)C)O[C@@H]2C1CC1	none
O=C(NCCc1ccccc1)C1CCC(=O)N(Cc2cccc(C(F)(F)F)c2)C1 (stereo not drawn)	none
C=CCN(CC=C)CC(O)Cn1c2ccccc2c2ccccc21 (stereo not drawn)	none
CC(C)N1CCC1(C)C(=O)Nc1ccccc1OC(F)F (stereo not drawn)	ADAM17 inh 9.9 | ADAM10 ctr inactive | ADAM17 confirm inactive
CC(Sc1nc2cc(Cl)ccc2s1)C(=O)Nc1cccc(S(=O)(=O)N2CCOCC2)c1 (stereo not drawn)	ADAM17 inh 9.5 | ADAM10 ctr 23.6 | ADAM17 confirm 15.1
CC(=O)c1cc(-c2ccc([N+](=O)[O-])cc2)c(=O)n2c1CCC2	none
CC(CC(=O)Nc1ccc2c(c1)c(=O)n(C)n2Cc1ccc(Cl)cc1)C(F)(F)F (stereo not drawn)	none

Source: PubChem
